Source: PubChem (several laboratories)
697 NFkB inh – lowers PMA/ionomycin-induced NF-kB signal in 697 B cells | AID 435022 | 697 B-cell NF-kB luciferase reporter, 16 h | 330,000 compounds, 0.33% hits | inhibition, % at 4 µM; in the data active = inhibition above about 35%
aSyn UTR inh – MLPCN primary screen, SNCA 5' untranslated region; 300,000 compounds, 0.82% hits; alpha-synuclein 5'UTR reporter, inhibitor activity; AID 1813; inhibition, % (tested at 7.5 µM); in the data active = inhibition above about 60%; inconclusive = no clear call, values can overlap the other calls;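 also: H4 neuroglioblastoma cells stably carrying SNCA 5'UTR luciferase fusion; 0% = DMSO wells and 100% = positive control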
KLF5 inhibitor – suppresses KLF5 promoter-driven expression; inhibition, % at 5 µM; AID 1700; DLD-1 KLF5 promoter-luciferase reporter, luminescence; 290,000 compounds, 0.23% hits;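 active = inhibition above a per-plate limit of that plate's mean compound inhibition plus 3 SD, cut at about 60% in these data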;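 also: 0% = DMSO wells and 100% = LY294002 at 200 µM; higher means less KLF5 promoter-driven luciferase light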
Jurkat NFkB inh – lowers PMA/ionomycin-induced NF-kB signal in Jurkat cells. PMA/ionomycin-induced NF-kB luciferase reporter, luminescence. inhibition, % at 4 µM. 330,000 compounds, 0.53% hits; in the data active = inhibition above about 50%
ANO1 block – mouse TMEM16A channel inhibition, primary screen; Q8BHY3; HEK293 TMEM16A/YFP iodide influx fluorescence, ionomycin; normalized B-score (activity score, 25-100; higher = stronger inhibition) at 10 µM; 310,000 compounds, 1.2% hits;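 active = ratio plate-corrected score three or more library SD toward inhibition, starting fluorescence score within five deviations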;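 also: score derived from kinetic fluorescence span divided by baseline fluorescence per well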
Target sequence (Q8BHY3 whole entry, looked up): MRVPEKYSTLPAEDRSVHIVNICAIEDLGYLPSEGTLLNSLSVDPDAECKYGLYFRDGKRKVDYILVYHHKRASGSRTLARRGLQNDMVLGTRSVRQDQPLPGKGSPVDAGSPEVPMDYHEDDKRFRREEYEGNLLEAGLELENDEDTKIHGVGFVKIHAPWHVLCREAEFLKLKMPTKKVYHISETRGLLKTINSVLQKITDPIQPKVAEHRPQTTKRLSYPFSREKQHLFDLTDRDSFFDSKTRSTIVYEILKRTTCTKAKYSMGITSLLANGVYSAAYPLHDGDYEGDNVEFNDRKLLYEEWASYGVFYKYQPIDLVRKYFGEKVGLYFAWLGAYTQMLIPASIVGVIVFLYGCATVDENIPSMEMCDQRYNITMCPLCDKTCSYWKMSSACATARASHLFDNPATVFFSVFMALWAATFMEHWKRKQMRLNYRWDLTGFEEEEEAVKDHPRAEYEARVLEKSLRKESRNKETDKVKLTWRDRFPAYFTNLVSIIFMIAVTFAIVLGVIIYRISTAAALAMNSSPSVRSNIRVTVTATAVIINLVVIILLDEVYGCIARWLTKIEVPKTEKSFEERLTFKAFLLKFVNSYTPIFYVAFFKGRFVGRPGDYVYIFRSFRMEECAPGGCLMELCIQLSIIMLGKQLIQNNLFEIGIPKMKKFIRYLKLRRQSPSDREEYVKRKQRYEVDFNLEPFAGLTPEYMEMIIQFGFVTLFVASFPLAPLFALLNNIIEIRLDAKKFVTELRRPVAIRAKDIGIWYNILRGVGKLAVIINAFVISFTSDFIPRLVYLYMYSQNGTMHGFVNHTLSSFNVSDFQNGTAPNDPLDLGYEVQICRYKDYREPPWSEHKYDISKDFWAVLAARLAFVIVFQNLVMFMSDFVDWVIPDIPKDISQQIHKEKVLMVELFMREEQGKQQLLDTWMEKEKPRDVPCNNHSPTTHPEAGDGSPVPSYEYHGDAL
TMEM16A act – mouse TMEM16A channel activation, primary screen. Q8BHY3. HEK293 TMEM16A/YFP-H148Q/I152L, iodide quench fluorescence; active compounds read low. B-score at 10 µM. 340,000 compounds, 0.3% hits. AID 623877;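 active = fluorescence-ratio B-score plate-corrected deviation score at least 3 library SD below zero, with starting fluorescence score within 5 deviations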;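 also: channel opened by trigger with iodide after compound preincubation; score built on the fluorescence ratio of max minus min over baseline; more negative score means more quench and so TMEM16A activation or potentiation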
697 NFkB conf – lowers PMA/ionomycin-induced NF-kB signal in 697 B cells. shares compounds with 697 NFkB inh. 697 B-cell NF-kB luciferase, 16 h. inhibition, % at 4 µM. 2,000 compounds, 35% hits; in the data active = inhibition mostly above about 28%, no sharp cut-off; inactive = mostly below about 22%
* marks the source's active call; other numbers are inactive results; i = inactive; ? = inconclusive; · = not tested or not shown. Shown are actives, neighbours in structure and some others; about 2.5% of the full set was active somewhere.

SMILES | 697 NFkB inh | aSyn UTR inh | KLF5 inhibitor | Jurkat NFkB inh | ANO1 block | TMEM16A act | 697 NFkB conf
CCCCC(=O)NC(=S)NNC(=O)c1ccc(Cl)cc1Cl | · | -13 | -16 | · | · | i | ·
Cc1csc(NC(=O)c2ccc(OCC3CCCO3)cc2)n1 (configuration not stated) | 29 | -33 | -97 | -80 | i | i | ·
O=S(=O)(Nc1ccc2c(c1)OCCO2)c1ccc(F)c(F)c1 | -7 | 9 | -33 | -3 | i | i | ·
Cc1ccc(S(=O)(=O)N2CCC(C(=O)Nc3ccc(N4CCOCC4)cc3)CC2)cc1C | 17 | · | · | 1 | · | i | ·
COc1ccccc1CN1CN(S(=O)(=O)c2ccccc2)c2nc3ccccc3nc21 | 8 | -15 | -17 | 8 | i | i | ·
COc1cc(-c2cc(-c3nnco3)c3ccccc3n2)cc(OC)c1OC | 41* | -11 | 7 | 0 | i | i | 9
CN(C)c1ccc(S(=O)(=O)NCC(=O)NCCC2=CCCCC2)cc1[N+](=O)[O-] | 23 | · | · | 11 | · | i | ·
COc1cccc(NC(=O)N2CCC(C(=O)Nc3ccc(C)cc3C)CC2)c1 | 35* | 38 | 0 | 2 | i | i | 13
O=C(CCN1CCOCC1)Nc1cc(C(=O)Nc2ccc(Cl)cc2)ccc1N1CC2CC(C1)c1cccc(=O)n1C2 (configuration not stated) | 5 | 21 | 7 | 12 | i | i | ·
CC(=O)Nc1ccc(S(=O)(=O)N2CCC(c3nc4ccc(C)cc4[nH]3)CC2)cc1 | 38* | -21 | -23 | 13 | i | i | 15
COc1ccccc1NC(=O)c1ccc2c(c1)N(CC(=O)NC(C)C)C(=O)C(C)(C)O2 | 18 | 5 | -14 | -5 | i | i | ·
CCC(=O)Nc1ccc2c(c1)Cc1cc([N+](=O)[O-])ccc1-2 | · | · | · | · | · | i | ·
CC(C)c1ccc(S(=O)(=O)N2CCN(C(C)C(=O)Nc3ccccc3-c3ccccc3)CC2)cc1 (configuration not stated) | 35* | 11 | -8 | 15 | i | i | 15
CC(NNC(=S)N1CCN(c2ccccn2)CC1)c1nccc2ccccc12 (configuration not stated) | · | · | · | · | · | i | ·
CCC(c1nnc(SCC(=O)NC2CCCCC2)n1Cc1ccccc1)N(C)C (configuration not stated) | 39* | 6 | · | 4 | i | i | 2
Cc1ccc(C(=O)N2CCCC(c3ccc(Cl)cc3)=N2)cc1 | 42* | -11 | -14 | -2 | i | i | 39*
COCCNc1nnc(SC(C)C(=O)Nc2ccc(-c3nc4ccc(C)cc4s3)cc2)s1 (configuration not stated) | -294 | -79 | -111 | -125 | i | i | -282
COc1ccc(-c2noc(N3CCC(C(=O)Nc4ccccc4Cl)CC3)n2)cc1 | 39* | -15 | -19 | 20 | i | i | 19
O=c1cc(-c2ccc(O)c(-c3c(O)cc(O)c4c(=O)cc(-c5ccc(O)cc5)oc34)c2)oc2cc(O)cc(O)c12 | 40* | -2 | -14 | -4 | i | i | 14
CCOC(=O)N1CCN(C(=O)COC(=O)CNC(=O)c2ccc(OCC)c(OCC)c2)CC1 | 4 | · | · | -1 | · | i | ·
O=C(c1cc2ccccc2oc1=O)N1CCN(S(=O)(=O)c2ccccc2)CC1 | 11 | -38 | -22 | 4 | i | i | ·
CC(=O)Nc1ccc2[nH]c(C)c(CC=C(Cl)Cl)c(=O)c2c1 | 42* | 18 | -8 | -3 | i | i | 15
COc1ccc(-c2cc(C(=O)Nc3sc4c(c3C#N)CCCC4)c3ccccc3n2)cc1 | · | · | -7 | · | i | i | ·
CC1(c2ccccc2)NC(=O)N(CC(=O)Nc2ccc3c(c2)OCO3)C1=O (configuration not stated) | 14 | 10 | -12 | -1 | i | i | ·
Cc1ccc(OCc2nnc(NC(=O)c3cccnc3)s2)cc1 | -23 | -4 | -27 | 3 | i | i | ·
SMILES | 697 NFkB inh | aSyn UTR inh | KLF5 inhibitor | Jurkat NFkB inh | ANO1 block | TMEM16A act | 697 NFkB conf
c1csc(CSc2nc3ccccc3s2)c1 | -110 | -280 | -115 | -97 | i | i | ·
COc1cccc(/C=N/NC(=O)c2ccc(N3CCCC3=O)cc2)c1 | -468 | -112 | 29 | 27 | i | i | -142
O=C(CCCc1nc(-c2ccccc2Cl)no1)NC1CCCC1 | 74* | 99* | 47 | 1 | i | i | 78*
O=[N+]([O-])c1ccc(Sc2cc[n+]([O-])c3ccccc23)c([N+](=O)[O-])c1 | 37* | -19 | -61 | 28 | i | i | 50*
COC(=O)c1c(NC(=O)c2ccco2)sc2c1CCN(C(C)=O)C2 | 38* | -29 | -50 | -7 | i | i | 9
COC(=O)[C@@H]1CC[C@H](C)[C@@H](c2ccc(C)cc2)N1C(=O)c1ccc(/C=N/O[C@@H](C)c2cn([C@H](CO)Cc3ccccc3)nn2)cc1 | 52* | 21 | -9 | 28 | i | · | 26
CC(=O)Nc1ccc(CC(=O)NCCC(c2ccccc2)c2ccccc2)cc1 | -9 | -45 | 18 | 40 | i | i | ·
CCN1CCN(CC(=O)Nc2ccc(Cl)c(S(=O)(=O)N(C)C)c2)CC1 | 22 | 1 | -31 | 3 | i | i | ·
CCCNC(=O)c1ccc(N2CCC3(CC2)CC(c2cccc(Br)c2)=NO3)c(NC(=O)c2ccc(Cl)c([N+](=O)[O-])c2)c1 | 37* | -8 | · | 11 | i | i | 26*
COc1cc(CNc2ncc(-c3ccc(Br)cc3)n2C)cc(OC)c1O | -23 | -5 | -12 | -11 | i | i | ·
Cn1c(N=Nc2ccccc2)nc2ccccc21 | -432 | -19 | -190 | -110 | i | i | -398
CC1=NN(c2ccccc2)C(=O)/C1=C\C=C\c1ccccc1 | -57 | -127 | -38 | 1 | i | i | ·
CCCS(=O)(=O)Nc1cccc(-c2ccc3nnc(C)n3n2)c1 | 39* | 13 | -20 | 9 | i | i | 39*
O=C1CC(c2ccc3c(c2)OCO3)Sc2nc3ccccc3n21 (configuration not stated) | -255 | -160 | -35 | -68 | i | i | -111
Cc1ccc2oc(-c3ccc(NC(=O)CC(C)C)cc3)nc2c1 | -255 | -77 | -147 | -130 | i | i | -227
Cc1c(Cl)cccc1NC(=O)CNC(=O)C1CCN(C(=O)Nc2ccccc2)CC1 | 18 | · | · | 3 | · | i | ·
Cc1ccc(NC(=O)CN2C(=O)NC3(CCCc4ccccc43)C2=O)c(C)c1 (configuration not stated) | -7 | · | · | -7 | · | i | ·
CC1CCc2c(sc3nc(C(C)(C)C)nc(N4CCN(C(=O)CCl)CC4)c23)C1 (configuration not stated) | 40* | 45 | -36 | 23 | i | i | 27*
COc1cc(/C(C)=N\NC(N)=S)cc(OC)c1OC | 40* | 24 | 9 | 9 | i | i | 41*
